Data published in PubChem BioAssay AID1662 (Broad Institute, 2009).
Hit rate of the full screen: of about 300,000 compounds, about 4,000 (1.3%) were called active. Shown is part of a subset that was picked to be rich in actives. A number with no mark means an inactive call.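 The calls were made as follows: active = mean replicate score, as percent of positive control median, at least 50; inconclusive = mean below 50 but one replicate at or above 50; inactive = mean and every replicate below 50.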

Test: kanamycin survival loss of SKKanGAS strain – BacTiter-Glo luminescence, streptokinase expression inhibitor project, primary screen (AID 1662);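 also: strain carries kanamycin resistance gene driven by streptokinase promoter and grows in 40 µg/ml kanamycin; loss of luminescence reflects streptokinase promoter inhibition or plain growth inhibition; 0% = median of DMSO wells and 100% = positive control at its reference dose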
Conditions: S. pyogenes SKKanGAS, kanamycin growth, 6 h, at 7.5 µM, hits give high values

Row | SMILES | inhibition
1 | Cc1cc(C(=O)N2CCC(C(=O)O)CC2)c(C(F)(F)F)o1 | -3.49%
2 | O=C(/C=C/c1ccc(Cl)cc1)NCCCn1ccnc1 | -2.11%
3 | COC(=O)Cn1cc(/C=C/[N+](=O)[O-])c2ccccc21 | 0.686%
4 | COc1cc(-c2nnc(NC(=O)C3=COCCO3)o2)cc(OC)c1OC | 2.37%
5 | CC(C)C1N=C2c3ccccc3N=C(SCC(=O)c3ccc(O)c(O)c3)N2C1=O (stereo not drawn) | 19%
6 | COc1cccc(CNC(=O)c2nnn(CC(=O)Nc3cc(C)ccc3C)c2N)c1 | 11%
7 | COc1cc(N/C=C2\CC(=O)NC(C)=C2C#N)cc(OC)c1OC | -0.282%
8 | c1ccc(-c2oc3ncnc(N4CCOCC4)c3c2-c2ccccc2)cc1 | -2.29%
9 | COC(=O)C1(C)NC(c2ccc(C)cc2)C2C(=O)N(c3ccc(F)cc3)C(=O)C21 (stereo not drawn) | 0.707%
10 | COc1cccc(CNC(=O)Cc2csc(Nc3nc(=S)[nH]c4ccccc34)n2)c1 | 5.91%
11 | N#Cc1c(-c2cccs2)nc(SCC(=O)c2ccc(Br)cc2)[nH]c1=O | 55.8% (active)
12 | O=C1CC2(CCCC2)Oc2ccc(Cl)cc21 | 9.19%
13 | Cc1[nH]n(-c2ccccc2)c(=O)c1/C=N/NC(=O)c1ccoc1C | -29.8%
14 | Cc1ccccc1N1CCN(C2CCCN(C(=O)c3ocnc3C)C2)CC1 (stereo not drawn) | -0.706%
15 | CC(C)c1ccc2c(c1)c(SC(C)(C)C)c(CC(C)(C)C(=O)O)n2Cc1ccc(Cl)cc1 | 109% (active)
16 | CCCc1ccc(OCCNC(=O)c2ccco2)cc1 | -5.79%
17 | CCOc1ccccc1/C=N/Nc1nc2ccccc2o1 | 2.09%
18 | O=[N+]([O-])c1c(NCCO)cc(Sc2nc3ccccc3s2)c2nonc12 | 51.8% (active)
19 | Cc1cc(C)cc(C(=O)NC(CC(N)=O)c2ccc(N3CCC(N4CCCCC4)CC3)c([N+](=O)[O-])c2)c1 (stereo not drawn) | -2.72%
20 | Cc1ccc(/C=C/C(=O)Nc2ccc([N+](=O)[O-])c(NC(=O)/C=C/c3ccc(C)o3)c2)o1 | 6.98%
21 | CO/N=C/CC(=O)c1ccc(OC)cc1 | -3.09%
22 | O=C(Nc1nnc(-c2ccco2)o1)c1ccc(S(=O)(=O)N2CCOCC2)cc1 | 1.36%
23 | COc1ccc(-n2c(SCC(=O)Nc3ccc4c(c3)OCO4)nnc2C(C)N2CCCCC2)cc1 (stereo not drawn) | -5.05%
24 | NNC(=O)c1ccc(COCC(F)(F)C(F)F)cc1 | -2.77%
25 | OC(CNCC1CCCO1)Cn1c2ccc(Br)cc2c2cc(Br)ccc21 (stereo not drawn) | 52.3% (active)
26 | CCOc1ccccc1NC(=O)Cn1nnc(C(=O)NCc2cccs2)c1N | -0.164%
27 | FC(F)(F)c1cc(-c2cccs2)nc(NCc2ccco2)n1 | -2.9%
28 | CC(C)C(=O)Nc1nnc(SCC(=O)N2C(C)CCCC2C)s1 (stereo not drawn) | -1.25%
